Assay [1] is described as follows: antimalarial activity against Dd2 strain (AID 2302;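 active = growth inhibition above 50% at the single 2 µM test dose, taken to imply half-maximal potency below 2 µM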;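 note: 0% = DMSO untreated growth and 100% = chloroquine plus artemisinin killed control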). The following applies: P. falciparum Dd2 in RBCs, LDH growth readout, 72 h; at 2 µM; stronger effect = higher value.
Assay [2] can be described thus: human hepatoma cell viability loss – ATP luminescence, cytotoxicity control for P. falciparum antimalarial project, primary screen (AID 2303;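 active = inhibition above 50%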;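 note: 0% = DMSO wells and 100% = digitonin-killed cells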). The following applies: HepG2 viability, 24-48 h, at 10 µM, stronger effect = higher value.
The target of assay [3] is L-lactate dehydrogenase (Plasmodium falciparum (isolate CDC / Honduras)) (UniProt Q27743). As to the kind of experiment: PfLDH activity inhibition – cell lysate, 3D7 strain, counter-screen for P. falciparum growth inhibition project (AID 2304).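 Note: 0% = vehicle and 100% = reference inhibitor.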 As to conditions: P. falciparum 3D7 crude extract, LDH APAD/NBT absorbance; at 2 µM; stronger effect = higher value. In general terms: A counterscreen serves to expose hits that act by an unwanted route or on another target.

The nature of assay [4]: inhibition of 3D7 malaria parasite growth – strain 3D7 (AID 2306).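 Note: 0% = DMSO wells and 100% = chloroquine plus artemisinin control wells.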 As to conditions: P. falciparum 3D7 erythrocytic growth, LDH absorbance, 72 h; at 2 µM; stronger effect = higher value.
Assay [5] addresses Calcium-dependent protein kinase 1 (Plasmodium falciparum (isolate 3D7)) (UniProt P62344). Description: PfCDPK1 kinase inhibitors, biochemical, TCAMS library (AID 1159585; cut-off not given, nearly all actives have IC50 up to about 0.98 µM;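 note: inhibitors leave more ATP so luminescence rises with inhibition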). As to conditions: recombinant PfCDPK1, Kinase-Glo ATP depletion luminescence.
The target of assay [6] is Plasmodium falciparum protein kinase 6 (PK6, PF3D7_1337100) (UniProt Q8IDW1). Description: PfPK6 kinase inhibitors, biochemical, TCAMS library (AID 1159586). As to conditions: recombinant PfPK6, Kinase-Glo ATP depletion luminescence. A general note: In Kinase-Glo more light means more ATP remaining.
Assay [7] has as its target Protein kinase 7 (PK7), Plasmodium falciparum 3D7 (PF3D7_0213400) (UniProt Q7YTF7). As to the kind of experiment: inhibition of Plasmodium PK7 catalytic activity – biochemical, TCAMS antimalarial set, Kinase-Glo luminescence (AID 1159587). The following applies: recombinant PfPK7, Kinase-Glo ATP depletion luminescence.
Assay [8] addresses Calcium-dependent protein kinase 4 (Plasmodium falciparum (isolate 3D7)) (UniProt Q8IBS5). Description: PfCDPK4 kinase inhibitors, biochemical, TCAMS library (AID 1159588; cut-off not given, nearly all actives have IC50 up to about 0.91 µM). As to conditions: recombinant PfCDPK4, Kinase-Glo ATP depletion luminescence.

A number with no mark means an inactive call. For some of these results: Potency and affinity values are given separately. Active and inactive are the calls of the source. Unless noted, the rule behind the calls is not given here.

Chain of L-lactate dehydrogenase (Plasmodium falciparum (isolate CDC / Honduras)) (Q27743 whole entry, looked up): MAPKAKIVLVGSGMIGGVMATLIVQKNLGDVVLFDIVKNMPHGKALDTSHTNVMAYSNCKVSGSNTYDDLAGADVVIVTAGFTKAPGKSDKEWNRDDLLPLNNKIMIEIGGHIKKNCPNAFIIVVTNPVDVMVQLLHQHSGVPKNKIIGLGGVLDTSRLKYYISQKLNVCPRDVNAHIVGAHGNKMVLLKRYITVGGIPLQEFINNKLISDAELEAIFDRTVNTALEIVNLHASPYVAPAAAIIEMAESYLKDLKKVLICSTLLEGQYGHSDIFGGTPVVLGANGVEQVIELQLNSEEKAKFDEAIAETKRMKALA
Chain of Protein kinase 7 (PK7), Plasmodium falciparum 3D7 (PF3D7_0213400) (Q7YTF7 1-343): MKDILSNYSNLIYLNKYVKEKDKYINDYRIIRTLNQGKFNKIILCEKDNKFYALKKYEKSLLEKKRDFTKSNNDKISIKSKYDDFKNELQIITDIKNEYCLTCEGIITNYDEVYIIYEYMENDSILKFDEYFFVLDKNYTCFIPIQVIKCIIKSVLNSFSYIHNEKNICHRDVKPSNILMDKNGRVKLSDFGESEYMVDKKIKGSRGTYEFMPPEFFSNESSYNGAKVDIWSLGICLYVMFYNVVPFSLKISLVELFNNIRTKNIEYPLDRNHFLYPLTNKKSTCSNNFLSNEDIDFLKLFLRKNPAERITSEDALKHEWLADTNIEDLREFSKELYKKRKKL
Chain of Calcium-dependent protein kinase 4 (Plasmodium falciparum (isolate 3D7)) (Q8IBS5 whole entry, looked up): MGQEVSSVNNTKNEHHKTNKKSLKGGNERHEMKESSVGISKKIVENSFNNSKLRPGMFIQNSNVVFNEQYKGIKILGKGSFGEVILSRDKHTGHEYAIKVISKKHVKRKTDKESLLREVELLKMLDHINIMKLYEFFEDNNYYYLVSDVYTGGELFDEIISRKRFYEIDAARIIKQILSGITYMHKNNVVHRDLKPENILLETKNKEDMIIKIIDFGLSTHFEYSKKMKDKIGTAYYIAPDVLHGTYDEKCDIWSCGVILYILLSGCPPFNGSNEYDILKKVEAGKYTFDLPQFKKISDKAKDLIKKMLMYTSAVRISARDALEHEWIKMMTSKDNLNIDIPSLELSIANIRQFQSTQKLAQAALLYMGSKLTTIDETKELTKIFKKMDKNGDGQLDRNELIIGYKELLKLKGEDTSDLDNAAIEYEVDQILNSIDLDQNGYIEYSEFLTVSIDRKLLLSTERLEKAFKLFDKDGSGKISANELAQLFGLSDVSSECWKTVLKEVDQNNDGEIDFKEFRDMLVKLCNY
Chain of Plasmodium falciparum protein kinase 6 (PK6, PF3D7_1337100) (Q8IDW1 1-305): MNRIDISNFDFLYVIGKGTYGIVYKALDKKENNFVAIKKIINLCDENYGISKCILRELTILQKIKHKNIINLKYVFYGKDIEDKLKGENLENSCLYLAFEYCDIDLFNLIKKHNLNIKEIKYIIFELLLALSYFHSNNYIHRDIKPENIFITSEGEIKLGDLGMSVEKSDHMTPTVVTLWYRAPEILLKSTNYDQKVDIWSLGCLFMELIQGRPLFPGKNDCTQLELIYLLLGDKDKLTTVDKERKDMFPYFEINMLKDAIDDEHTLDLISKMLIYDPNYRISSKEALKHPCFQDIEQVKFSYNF
Chain of Calcium-dependent protein kinase 1 (Plasmodium falciparum (isolate 3D7)) (P62344 whole entry, looked up): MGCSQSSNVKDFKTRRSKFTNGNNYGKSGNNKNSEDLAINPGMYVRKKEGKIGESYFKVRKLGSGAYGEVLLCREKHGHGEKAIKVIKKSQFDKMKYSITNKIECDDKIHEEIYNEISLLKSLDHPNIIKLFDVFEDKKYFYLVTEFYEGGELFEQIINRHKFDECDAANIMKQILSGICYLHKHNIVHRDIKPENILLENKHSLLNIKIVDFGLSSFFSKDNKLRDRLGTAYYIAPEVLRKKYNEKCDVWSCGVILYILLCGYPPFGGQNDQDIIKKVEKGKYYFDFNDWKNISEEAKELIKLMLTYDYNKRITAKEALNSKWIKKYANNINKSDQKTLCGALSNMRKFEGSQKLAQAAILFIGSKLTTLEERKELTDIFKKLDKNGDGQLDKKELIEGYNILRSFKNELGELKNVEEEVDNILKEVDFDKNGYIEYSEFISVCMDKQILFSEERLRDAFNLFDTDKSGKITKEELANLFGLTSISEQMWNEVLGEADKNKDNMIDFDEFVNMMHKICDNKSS

The term inhibition denotes the drop in the measured response relative to a control, in per cent. Consider `CCC(C)NC(=O)CN1CN(c2ccccc2)C2(CCN(C(=O)c3ccc(C(C)(C)C)cc3)CC2)C1=O` (stereo not given), for which the values for the growth inhibition in assay [1] and in assay [4] were 100% (active) and 101% (active), respectively. The inhibition in assay [2] was -6%; in assay [3], -4%. The outcome in assay [5], in assay [6], in assay [7] and in assay [8] was inactive.

On to `Cc1cccc2[nH]c(-c3ccc(-c4cccc(NC(=O)CCc5cnc[nH]5)c4)s3)nc12`, for which the values for the growth inhibition in assay [1] and in assay [4] were 70% (active) and 94% (active), respectively. The inhibition is 2% in assay [2] and -4% in assay [3]. Further, the outcome in assay [5], in assay [6], in assay [7] and in assay [8] was inactive.

For the molecule `COc1ccc(NC(=O)N2CCCN(CCCCCNC(=O)/C=C/c3ccc(Cl)cc3)CC2)cc1Cl`, the figures for the growth inhibition in assay [1] and in assay [4] were 1% and 97% (active), respectively. Besides, the inhibition in assay [2] is 15%; in assay [3], 1%. Besides, the result in assay [5], in assay [6], in assay [7] and in assay [8] was inactive.

As to `CC(=O)Nc1ccc(C(=O)Nc2cccc(-c3csc(-c4nc5ccccc5[nH]4)c3)c2)cn1`, the growth inhibition in assay [1] is 97% (active); in assay [4] it was 101% (active). For the same molecule, the inhibition in assay [2] was 6%; in assay [3], -3%. The outcome in assay [5], in assay [6], in assay [7] and in assay [8] was inactive.

Turning to `CCn1nc(C(=O)NC2CCOc3ccccc32)c2ccccc2c1=O` (stereo not given), the growth inhibition is 59% (active) in assay [1] and 86% (active) in assay [4]. The inhibition is 13% in assay [2] and 0% in assay [3]. Besides, the outcome in assay [5], in assay [6], in assay [7] and in assay [8] was inactive.

With `COc1ccc(N2CCN(CCCN3CCN(C(=O)c4ccc(/C=C/c5ccc(Cl)c(Cl)c5)cc4)CC3)CC2)c(OC)c1`, the growth inhibition in assay [1] was 52% (active); in assay [4], 93% (active). Further, the values for the inhibition in assay [2] and in assay [3] were 47% and -3%, respectively. Moreover, the result in assay [5], in assay [6], in assay [7] and in assay [8] was inactive.

Turning to `Clc1cc(Nc2ccnc3ccc(Br)cc23)ccc1Oc1ccc(Cl)c2ccccc12`, the growth inhibition in assay [1] was 86% (active); in assay [4], 99% (active). Moreover, the inhibition in assay [2] is 6%; in assay [3], 3%. Besides, the result in assay [5], in assay [6], in assay [7] and in assay [8] was inactive.

In the case of `Cc1cccc2[nH]c(-c3ccc(-c4cccc(NC(=O)C(C)CN(C)C)c4)s3)nc12` (stereo not given), the growth inhibition in assay [1] was 69% (active); in assay [4], 92% (active). Besides, the inhibition in assay [2] is 12%; in assay [3] it was 0%. Besides, the result in assay [5], in assay [6], in assay [7] and in assay [8] was inactive.

As for `c1cc(-c2ccc(CN3CCN(c4ccncc4)CC3)cc2)cc(-c2nc3ccccc3[nH]2)c1`, the growth inhibition in assay [1] is 100% (active); in assay [4] it was 101% (active). The inhibition in assay [2] was 61% (active); in assay [3] it was -2%. Besides, the result in assay [5], in assay [6], in assay [7] and in assay [8] was inactive.

Take `COc1ccc(Br)cc1/C=C/C(=O)Nc1ccc(C2CCCN(C)C2)cc1` (stereo not given): the growth inhibition is 35% in assay [1] and 100% (active) in assay [4]. Besides, the inhibition in assay [2] is 18%; in assay [3] it was -2%. Moreover, the outcome in assay [5], in assay [6], in assay [7] and in assay [8] was inactive.

In the case of `CCCCc1cc(NCC)nc(Nc2ccc(OC)cc2)n1`, the growth inhibition is 32% in assay [1] and 85% (active) in assay [4]. Further, the inhibition in assay [2] is 30%; in assay [3] it was -4%. The outcome in assay [5], in assay [6], in assay [7] and in assay [8] was inactive.

As to `c1cncc(Oc2ccc(Nc3ccnc4cc(-c5cccc(CN6CCOCC6)c5)ccc34)cc2)c1`, the growth inhibition in assay [1] is 100% (active); in assay [4], 101% (active). Moreover, the results for the inhibition in assay [2] and in assay [3] were 14% and 5%, respectively. The outcome in assay [5], in assay [6], in assay [7] and in assay [8] was inactive.

On to `O=C(Nc1ccccc1)N(Cc1cccc(-c2ccc(CNCc3ccc4c(c3)OCO4)cc2)c1)C1CCN(Cc2ccccc2)CC1`, for which the growth inhibition in assay [1] was 82% (active); in assay [4], 102% (active). Also, the inhibition in assay [2] is 27%; in assay [3] it was 7%. Further, the outcome in assay [5], in assay [6], in assay [7] and in assay [8] was inactive.

`O=C(Nc1ccnc(N2CCCN(Cc3cccc(O)c3)CC2)c1)c1ccc(F)cc1`: the growth inhibition is 3% in assay [1] and 90% (active) in assay [4]. Besides, the inhibition in assay [2] is 12%; in assay [3], 4%. In addition, the outcome in assay [5], in assay [6], in assay [7] and in assay [8] was inactive.

As to `CCNc1cc(C(=O)N[C@@H](Cc2ccc(Cl)cc2)[C@H](O)CNC2CCCCC2)cc(N2CCCCS2(=O)=O)c1`, the growth inhibition in assay [1] was 99% (active); in assay [4], 98% (active). For the same molecule, the inhibition in assay [2] was 6%; in assay [3], -1%. Besides, the result in assay [5], in assay [6], in assay [7] and in assay [8] was inactive.

For the molecule `Cc1cccc2[nH]c(-c3ccc(-c4cccc(NC(=O)Nc5ccccc5)c4)cc3)nc12`, the values for the growth inhibition in assay [1] and in assay [4] were 14% and 101% (active), respectively. Moreover, the inhibition in assay [2] is 18%; in assay [3] it was 9%. The result in assay [5], in assay [6], in assay [7] and in assay [8] was inactive.

Take `C=CCc1ccccc1OCC(O)CN(C1CCCCC1)C1CCCCC1` (stereo not given): the growth inhibition was 84% (active) in assay [1] and 93% (active) in assay [4]. Also, the inhibition in assay [2] is 50% (active); in assay [3], 1%. The result in assay [5], in assay [6], in assay [7] and in assay [8] was inactive.

For `CN(C)CCc1coc2ccc(C(=O)Nc3ccc(-c4ccc(O)cc4)cc3)cc12`, the results for the growth inhibition in assay [1] and in assay [4] were 40% and 101% (active), respectively. Further, the inhibition in assay [2] was 28%; in assay [3] it was -3%. The outcome in assay [5], in assay [6], in assay [7] and in assay [8] was inactive.

On to `NC(N)=Nc1ccc(Cc2ccc(N=C(N)N)cc2)cc1`, for which the growth inhibition was 94% (active) in assay [1] and 93% (active) in assay [4]. In addition, the inhibition in assay [2] is 35%; in assay [3], -1%. The outcome in assay [5], in assay [6], in assay [7] and in assay [8] was inactive.

Regarding `O=C(NC1CCN(CC2(c3ccccc3F)CCCC2)CC1)c1ccn[nH]1`, the growth inhibition in assay [1] was 91% (active); in assay [4], 93% (active). Besides, the inhibition in assay [2] was -5%; in assay [3], -1%. Also, the outcome in assay [5], in assay [6], in assay [7] and in assay [8] was inactive.

The record behind these values is PubChem BioAssay.
